# Out of some 300,000 compounds screened, about 5,400 (1.8%) were called active. Not shown: some 28% with an inconclusive outcome. Shown is part of a subset that was picked to be rich in actives. Values without a mark were called inactive. Calls come from the whole dose curve; tested in HEK293 cells.
# Test: qHTS for inhibitors of binding or entry into cells for Marburg Virus
# Conditions: Marburg virus pseudotyped entry inhibition, cell reporter; series mostly up to 37.8 µM; activity change, negative = inhibition: at the top concentration
# % is set by controls: 0 for no effect and ±100 for the full control effect; potency is the fitted concentration of half-maximal effect.
SMILES,"activity change, negative = inhibition",Potency
Cn1c(SCC(=O)N2CCCc3ccccc32)nc2ccccc2c1=O,,12600 nM (active)
CCc1ccc2oc(-c3ccc(N)cc3)nc2c1,,5170 nM (active)
CC1(C(=O)NNC(=S)NCC2CCCO2)CC1(Cl)Cl (configuration not stated),-2.45% [at 46.1 µM],
COc1ccc(Nc2cc(C)nc(-n3nc(C)cc3C)n2)cc1,,1300 nM (active)
N=c1n(CCc2ccccc2)c2ccccc2n1Cc1ccccc1F,,5170 nM (active)
COCCOC(=O)C1=C(C)OC(N)=C(C#N)[C@H]1c1ccco1,-2.4%,
CCS(=O)(=O)Nc1ccc(C2=NN(C(C)=O)C(c3cccs3)C2)cc1 (configuration not stated),-4.67% [at 46.1 µM],
CCOC(=O)C1(Cc2ccccc2C)CCCN(C(=O)c2ccc(COC)o2)C1 (configuration not stated),-28%,
O=C(N/N=C/c1ccc(O)c2ccccc12)c1cccnc1,16.1% [at 46.1 µM],
OC(COc1ccccc1)CN1CCN(c2cccc(Cl)c2)CC1 (configuration not stated),13.8%,
Cc1ccc(Nc2cc(C)nc3c(C)ccc([N+](=O)[O-])c23)cc1,,11200 nM (active)
Cc1cc(N/N=C\c2ccc(Br)cc2)nc(-n2nc(C)cc2C)n1,,2240 nM (active)
O=C(c1ccccc1Oc1ccccc1)N1CCN(c2ccc(F)cc2)CC1,-15.5%,
CCOC(=O)C1=C(C)NC(=O)NC1c1ccccc1 (configuration not stated),-12.9%,
COc1ccc(C(=O)NC2CCCc3c2cnn3-c2cccc(C)c2C)c(OC)n1 (configuration not stated),,708 nM (active)
CC(C)C(c1nnnn1CCc1ccccc1)N1CCN(C(=O)c2ccco2)CC1 (configuration not stated),-1.5%,
CN(C(=O)CCNC(=O)Cn1ccc2ccccc2c1=O)c1ccc(Br)cc1,23.6% [at 46.1 µM],
COc1ccccc1N1CCC(N2CCN(CC(C)(C)C)C(CCO)C2)CC1 (configuration not stated),-13.7% [at 46.1 µM],
Cc1ccc(OCc2cc(C(=O)N(C)CCn3ccnc3C)no2)cc1C,6.47%,
CCOC(=O)c1ccc(NC(=O)CSc2ncccn2)cc1,5.39%,
CC(C)(C)c1ccc(C(=O)N2CCN(CCNC(=O)C(=O)Nc3ccc(F)cc3)CC2)cc1,-27.6%,
CCOC(=O)c1c(-c2cccc(C)c2)csc1NC(=O)c1c(-c2ccccc2)noc1C,,316 nM (active)
Cc1c(Cl)c([N+](=O)[O-])nn1CC(=O)NCCCN1CCOCC1,-0.45% [at 46.1 µM],
O=C(c1ccccc1)C(O)(CN1CCCCC1)c1ccccc1 (configuration not stated),0.299% [at 46.1 µM],
O=C1CCCCC1Sc1ccc(Cl)cc1[N+](=O)[O-] (configuration not stated),13% [at 46.1 µM],
Cc1ccc(S(=O)(=O)N(C)C2(C)CCS(=O)(=O)C2)cc1 (configuration not stated),-16.6%,

SMILES,"activity change, negative = inhibition",Potency
CCOc1cc(C)c(S(=O)(=O)NCc2ccccn2)cc1C,-3.87%,
COc1ccc(C)cc1N(CC(=O)N1CCCC1)S(=O)(=O)c1ccccc1,4.32% [at 46.1 µM],
CC1CCCCC1NC(=O)/C(C#N)=C/C=C/c1ccccc1[N+](=O)[O-] (configuration not stated),,2820 nM (active)
O=C(c1cccnc1)N(Cc1ccccc1)C(=O)c1cccnc1,-21.8% [at 46.1 µM],
Cc1cccc(-n2c(SCC(N)=O)nc3c(oc4ccccc43)c2=O)c1,-0.67% [at 46.1 µM],
Cn1c(=O)[nH]c2c(c(C(=O)O)nn2C)c1=O,-0.0312% [at 46.1 µM],
CN(Cc1ccccc1)C(=O)C1CCCN(c2ncnc3c2nc2n3CCCCC2)C1 (configuration not stated),-26.2% [at 46.1 µM],
O=C(Nc1ccc(Cl)c(Cl)c1)c1ccccc1NC(=O)C1CC=CCC1C(=O)O (configuration not stated),18.7% [at 46.1 µM],
COc1ccc(C(=O)OCC(=O)N2CC(=O)Nc3ccccc32)cc1Br,1.2%,
CCc1ccccc1NC(=O)NCCN1CCCCC1,-22.9% [at 46.1 µM],
O=C(COC(=O)c1ccccc1C(=O)N1CCN(c2ccccc2)CC1)NCc1ccccc1,-18.8%,
COCC(C)NCc1cc(Br)ccc1OC (configuration not stated),-2.58% [at 46.1 µM],
CCCc1nnc(NC(=O)CCC(=O)N2CCN(S(=O)(=O)c3ccc(OC)cc3)CC2)s1,1% [at 46.1 µM],
NC(=O)Nc1cccc(C(F)(F)F)c1,-9.89%,
CCc1c(C)sc(NC(=O)/C=C/c2ccc3c(c2)OCO3)c1C(=O)OC,-15.3%,
CCOC(=O)C1=C(CN2CCc3ccccc32)NC(=O)NC1c1ccc(Cl)cc1 (configuration not stated),,16400 nM (active)
COc1cccc(NC(=O)C/C(C)=N/NC(=O)C2CCCCC2)c1,0.161%,
O=C(Cc1ccc(Br)cc1)N1CCN(c2ccccn2)CC1,6.67%,
Cc1ccc(NC(=O)CCN2CCc3ccccc3C2)cc1,-4.11%,
CN1CCN(c2ccc([N+](=O)[O-])c(Sc3nc4ccccc4[nH]3)c2)CC1,-23.4%,
CCc1ccc(CNC(=O)c2cc3c(=O)n(CC)c4ccccc4c3s2)cc1,-0.8% [at 46.1 µM],
CC(=O)Oc1ccccc1[C@@H]1OC(=O)c2ccccc2N1C(C)=O,-23.5%,
Cc1ccc(C(=O)Nc2ccc(NC(=O)c3cccs3)cc2)c(C)c1,-1.43% [at 46.1 µM],
Cc1ccc(-c2cc(C(=O)N/N=C/C=C/c3ccco3)c3ccccc3n2)cc1C,,2510 nM (active)
Cc1cc(C)nc(-n2nc(C)cc2NC(=O)c2ccc(Br)o2)n1,4.69%,
O=C(N/N=C/C=C/c1ccco1)c1cccs1,12.6% [at 46.1 µM],

# — PubChem BioAssay AID540276 (National Center for Advancing Translational Sciences (NCATS), 2011)
